Some test systems named below: SK-MEL-2 melanoma; EKVX NSCLC; SN12C renal; UO-31 renal; TK-10 renal; ACHN renal; CAKI-1 renal; A498 renal; CCRF-CEM leukemia; MOLT-4 leukemia.
Holding throughout (experiment): NCI-60 one-dose screen, 48 h (100 = growth as untreated, 0 = no growth, -100 = all killed)
Conditions in all cases: 10 µM unless noted

The record followed here is PubChem BioAssay (NCI).

Structures are written as SMILES. About 83,000 compounds went through this panel and 20% of them were active in at least one assay; those are over-represented in the sample as a whole.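 Cells were grown in 96-well plates and exposed to the test compound at a single concentration for 48 hours; results are reported as percent growth, with values below 10 considered active.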 Unmarked numbers belong to inactive results. Calls of active or inactive are those of the source.

With `CC(=O)Oc1csc(N(C(C)=O)c2cc(C(=O)O)cc(C(=O)O)c2)n1`, the growth in the test on SK-MEL-2 melanoma is 106%; with EKVX NSCLC, 76.2%; in the test on SN12C renal, 98.8%; with UO-31 renal it was 92.7%; in the test on TK-10 renal, 105%; with ACHN renal it was 104%. Also, the growth in the test on CAKI-1 renal was 101%; with A498 renal, 70.5%; with CCRF-CEM leukemia, 1.74% (active); in the test with MOLT-4 leukemia, 109%.
For `CN(C)c1nc2c(N)ncnc2n1C1OC(CO)C(O)C1O` (configuration not stated), the growth with SK-MEL-2 melanoma was 99.4%; with EKVX NSCLC it was 112%; with SN12C renal it was 104%; in the test with UO-31 renal, 79.5%; in the test with TK-10 renal, 107%; in the test with ACHN renal, 99.4%. Moreover, the growth is 99.3% with CAKI-1 renal, 114% in the test on A498 renal, 105% with CCRF-CEM leukemia and 111% in the test on MOLT-4 leukemia.
Take `C=CCn1c2ccccc2c2c3c(c4c5ccccc5n(CC=C)c4c21)C(=O)N(O)C3=O`: the growth in the test with SK-MEL-2 melanoma was 70.4%; in the test on EKVX NSCLC, 66%; in the test on SN12C renal, 9.32% (active); with UO-31 renal it was -47% (active); in the test with TK-10 renal, 50.8%; in the test on ACHN renal, -33.6% (active). Moreover, the growth in the test on CAKI-1 renal is -70.6% (active); in the test with A498 renal, 23.7%; in the test with CCRF-CEM leukemia, 10.2%; in the test on MOLT-4 leukemia it was -10.4% (active).
Turning to `COc1ccc(/C=C/c2c(C(C)=O)c(C)nc3ccccc23)cc1`, the growth is 75.8% in the test with SK-MEL-2 melanoma; 81.7% in the test on EKVX NSCLC; 85.6% in the test with SN12C renal; 65.1% in the test on UO-31 renal; 77.9% in the test on TK-10 renal; 84.5% in the test on ACHN renal. The growth is 81.4% with CAKI-1 renal, 72.8% with A498 renal, 77.7% in the test with CCRF-CEM leukemia and 73.1% in the test with MOLT-4 leukemia.
With `COc1ccc(-c2ccc(-c3ccc(C(=N)N)s3)s2)cc1Cl`, the growth in the test with SK-MEL-2 melanoma is 96.2%; in the test with EKVX NSCLC, 70.1%; in the test with SN12C renal it was -83.7% (active); in the test with UO-31 renal, 81.4%; in the test on TK-10 renal it was -45.1% (active); with ACHN renal it was 16.9%. Also, the growth in the test with CAKI-1 renal was 68.3%; with A498 renal it was 65.3%; in the test on CCRF-CEM leukemia, -31.2% (active); in the test on MOLT-4 leukemia, -57.3% (active).
Turning to `C=C[C@@H]1C[C@H](O)Cc2c(C)cc(C)cc2N1`, the growth in the test on SK-MEL-2 melanoma was 111%; with EKVX NSCLC it was 86.9%; in the test with SN12C renal, 95.9%; in the test with UO-31 renal, 96%; with TK-10 renal, 85.8%; with ACHN renal, 103%. For the same compound, the growth was 97.2% in the test on CAKI-1 renal, 89.9% with A498 renal, -19% (active) in the test with CCRF-CEM leukemia and -46.2% (active) in the test with MOLT-4 leukemia.
Consider `CCOC(=O)c1c(/N=C2\SC(=O)/C(=C\C(=O)OC)N2NC)sc2c1CCN(C(=O)OCC)C2`, for which the growth in the test on SK-MEL-2 melanoma is 92.5%; in the test with EKVX NSCLC it was 89.1%; in the test with SN12C renal it was 98.9%; in the test on UO-31 renal it was 87%; in the test on TK-10 renal, 121%; with ACHN renal, 102%. The growth is 103% with CAKI-1 renal, 110% in the test on A498 renal, 101% with CCRF-CEM leukemia and 106% in the test with MOLT-4 leukemia.
`C1=Cc2ccccc2N(c2nnc(-c3ccccc3)o2)c2ccccc21`: the growth in the test on SK-MEL-2 melanoma is 108%; in the test on EKVX NSCLC, 94.3%; in the test with SN12C renal, 96.2%; with UO-31 renal it was 83.9%; with TK-10 renal it was 114%; in the test with ACHN renal, 95.1%. Moreover, the growth in the test with CAKI-1 renal is 83.3%; in the test on A498 renal it was 80%; in the test with CCRF-CEM leukemia, 73.9%; with MOLT-4 leukemia, 83.5%.
As for `CC12CCC3C4(C)COC(c5ccccc5Cl)OC4CCC3(C)C1CC(C1=CCOC1=O)O2` (configuration not stated), the growth in the test on SK-MEL-2 melanoma was 77.4%; with EKVX NSCLC, 63.7%; in the test with SN12C renal, 70.2%; in the test with UO-31 renal it was 53.9%; in the test on TK-10 renal, 94.9%; in the test on ACHN renal, 58.8%. For the same compound, the growth was 56.1% in the test on CAKI-1 renal, 50.8% in the test with A498 renal, 66.8% with CCRF-CEM leukemia and 34.5% in the test on MOLT-4 leukemia.
In the case of `O=C1NC(=C(Cl)Cl)/C(=N/S(=O)(=O)N2CCC(C3(C(F)(F)F)N=N3)CC2)N1`, the growth in the test on SK-MEL-2 melanoma was 101%; in the test on EKVX NSCLC, 89.6%; in the test on SN12C renal it was 87.7%; in the test with UO-31 renal it was 85.7%; with TK-10 renal, 97%; with ACHN renal, 103%. Also, the growth in the test on CAKI-1 renal was 74.5%; in the test on A498 renal, 94.9%; in the test with MOLT-4 leukemia, 54.9%.
For `N[C@@H]1CCN(C(=O)c2cc3cc(Cl)c(F)c(F)c3[nH]2)C1`, the growth in the test with SK-MEL-2 melanoma was 99.4%; in the test on EKVX NSCLC it was 86.9%; in the test with SN12C renal it was 90.6%; in the test with UO-31 renal, 63.4%; in the test on TK-10 renal, 101%; in the test with ACHN renal, 90.9%. The results for the growth with CAKI-1 renal, with CCRF-CEM leukemia and in the test with MOLT-4 leukemia were 68%, 102% and 94.7%, respectively.
Regarding `CN(CCCCN(C[C@H]1Cc2ncccc2CN1)[C@H]1CCCc2cccnc21)C1CCC(F)(F)CC1`, the growth in the test with SK-MEL-2 melanoma is 94.6%; in the test on EKVX NSCLC, 87.4%; with SN12C renal it was 86.1%; in the test on UO-31 renal it was 67.6%; in the test with TK-10 renal it was 82.4%; in the test with ACHN renal it was 102%. For the same compound, the growth in the test on CAKI-1 renal is 73.9%; with A498 renal it was 99.4%; in the test with CCRF-CEM leukemia it was 88.3%; with MOLT-4 leukemia, 91.4%.
Turning to `S=C(S)NCCc1c[nH]c2ccccc12`, the growth is 99.6% in the test with SK-MEL-2 melanoma; 100% in the test with EKVX NSCLC; 91.8% in the test with SN12C renal; 62.8% in the test on UO-31 renal; 128% in the test with TK-10 renal; 101% in the test on ACHN renal. The results for the growth in the test with CAKI-1 renal, in the test with CCRF-CEM leukemia and in the test on MOLT-4 leukemia were 81.2%, 81.5% and 93.6%, respectively.
With `Cc1ccc(S(=O)(=O)c2nc(-c3ccccc3)oc2S(C)(=O)=O)cc1`, the growth is 67.5% in the test on SK-MEL-2 melanoma; 74.1% with EKVX NSCLC; 0.543% (active) in the test with SN12C renal; 2.62% (active) in the test with UO-31 renal; -72.8% (active) in the test with TK-10 renal; -99.7% (active) in the test with ACHN renal. Moreover, the growth in the test with CAKI-1 renal is -98.9% (active); in the test with A498 renal it was 85.2%; in the test with CCRF-CEM leukemia it was 0.985% (active); with MOLT-4 leukemia, -16.3% (active).
